Here are results for 16 compounds from the supplement of paper PMC13380429.

Structures are written as SMILES. Structures can show the parent of a compound that is named as a salt. A number with no mark means an inactive call.

This experiment relates to Vero E6 infected with SARS-CoV-2. Description: inhibition of SARS-CoV-2 cytopathic effect; higher = more antiviral protection, active = above 15. To be noted: 48 h. (Protection from cytopathic effect is a common read-out in antiviral testing.)

Turning to `CN1CCN(c2cc3c(cc2F)c(=O)c(C(=O)O)cn3-c2ccc(F)cc2)CC1` [difloxacin], the “inhibition of SARS-CoV-2 cytopathic effect” value (“inhibition” below) was -1.68% (1 nM); 2.12% (8.33 nM); 0.47% (100 nM); 0.94% (833.33 nM); 1.41% (10000 nM).
Taken in the same sequence, the figures for `COc1ccccc1N1CCN(CCCCNC(=O)c2ccc3ccccc3c2)CC1` were -1.05%, 0.24%, 1.14%, -0.36% and -6.44%.
With `C=CCN(C)CCCCCCOc1ccc(C(=O)c2ccc(Br)cc2)c(F)c1`, the “inhibition” value (1 nM) is 0.63%; the “inhibition” value (8.33 nM) is 1.12%; the “inhibition” value (100 nM) was 2.12%; the “inhibition” value (833.33 nM) is 0.47%; the “inhibition” value (10000 nM) was 13.8%.
`CCC[S+]([O-])c1ccc2[nH]c(NC(=O)OC)nc2c1` (stereo not given) [albendazole-oxide]: the “inhibition” value is, setting by setting: (1 nM) 3.02%; (8.33 nM) 2.02%; (100 nM) 0.87%; (833.33 nM) 1.7%; (10000 nM) 0.07%.
Taken in the same sequence, the figures for `CC(=O)N[C@@H](CS)C(=O)O` [acetylcysteine] were 1.87%, 1.77%, 3.98%, 1.93% and 3.74%.
With `CC(C)c1ccc(CC(=O)N2CCC[C@@H](c3cccc(OC(C)(C)C(=O)O)c3)C2)cc1`, the “inhibition” value reads like this: (1 nM) 0.54%; (8.33 nM) 0.54%; (100 nM) -0.36%; (833.33 nM) 1.87%; (10000 nM) -0.15%.
In the case of `C[C@H](Nc1ncnc2[nH]cnc12)c1cc2ccc(F)cc2nc1-c1ccccn1`, the “inhibition” value reads like this: (1 nM) 0.375%; (8.33 nM) 4.37%; (100 nM) 4.2%; (833.33 nM) 1.33%; (10000 nM) -3.42%.
Taken in the same sequence, the figures for `N#CCC(=O)c1ccccc1` were 4.1%, 4.15%, 0.67%, 2.33% and -0.41%.
The like results for `CC(C)C(=O)OC[C@@]1(N=[N+]=[N-])O[C@@H](n2ccc(N)nc2=O)[C@H](OC(=O)C(C)C)[C@@H]1OC(=O)C(C)C` [balapiravir] were, in that order, 2.39%, 1.09%, 0.61%, -0.11% and 0.76%.
As for `C/C(=C\c1csc(C)n1)[C@@H]1C[C@@H]2O[C@]2(C)CCC[C@H](C)[C@H](O)[C@@H](C)C(=O)C(C)(C)[C@@H](O)CC(=O)O1` [epothilone-B], the “inhibition” value reads like this: (1 nM) -1.66%; (8.33 nM) -5.81%; (100 nM) -4.92%; (833.33 nM) -0.91%; (10000 nM) -0.53%.
For `CC/C(=C(\c1ccc(O)cc1)c1ccc(OCCNC)cc1)c1ccccc1` [Endoxifen HCl], the “inhibition” value (1 nM) was -1.34%; the “inhibition” value (8.33 nM) was 7.36%; the “inhibition” value (100 nM) is 10.6%; the “inhibition” value (833.33 nM) is -0.77%; the “inhibition” value (10000 nM) is 57% (active).
With `O=C(Nc1ccccc1)OCC(CN1CCCCC1)OC(=O)Nc1ccccc1` (stereo not given) [diperodon], the “inhibition” value is, setting by setting: (1 nM) 0.17%; (8.33 nM) -0.37%; (100 nM) 0.05%; (833.33 nM) -2.3%; (10000 nM) -5.11%.
The like results for `CC(=O)NCCc1c(Cc2ccccc2)[nH]c2ccccc12` [luzindole] were, in that order, 5.27%, 4.35%, 1.82%, 3.18% and 3.21%.
Taken in the same sequence, the figures for `CNC(=O)c1c(C)oc2cc(Oc3ncnc4cc(OC)c(OC)cc34)ccc12` [fruquintinib] were 2.39%, -2.79%, -1.12%, -3.32% and -0.11%.
Taken in the same sequence, the figures for `O=c1[nH]c(=O)n([C@H]2C[C@H](O)[C@@H](CO)O2)cc1/C=C/Br` [brivudine] were 1.67%, 0.21%, 0.44%, -0.42% and -0.09%.
With `CCCCCCCC/C=C\CCCCCCCC(=O)N[C@@H](CO)Cc1ccc(O)cc1`, the “inhibition” value is 0.56% (1 nM); -0.46% (8.33 nM); 1.38% (100 nM); 1.23% (833.33 nM); -2.65% (10000 nM).
